This is an account of results in PubChem BioAssay (EPA / NIEHS).

What is called AC50 is the concentration at which the activity in the assay is half-maximal.

The source made the active and inactive calls. The calls were made as follows: active = hit-call score of the fitted dose curve at least 0.9, where 1 is the maximum; inactive = score below 0.9.

Common to all, as to conditions: mRNA level, 48 h; actives raise or lower the signal
Read-out in one assay: CYP4A11 (gene 1579)
The experiment in a line: LTEA_HepaRG_CYP4A11: Life Technologies and Expression Analysis (LTEA) Assay for CYP4A11 using HepaRG (AID 2283486). The procedure, abridged: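 Readout is CYP4A11 mRNA induction or suppression (qRT-PCR, ACTB/GAPDH/POLR2A normalization) in human HepaRG cells after 48 h chemical treatment, concentrations to 100 uM in 0.5% DMSO, fitted bidirectionally against vehicle.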

Read-out in assay [1]: Pro-epidermal growth factor (Homo sapiens) (UniProt P01133)
The experiment in a line: LTEA_HepaRG_EGF: Life Technologies and Expression Analysis (LTEA) Assay for Epidermal growth factor (EGF) using HepaRG (AID 2283489). The method in brief:
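EGF expression changes in human HepaRG cells are scored by bidirectional fitting relative to 0.5% DMSO controls. Chemicals are tested at eight half-log concentrations up to 100 uM for 48 h in serum-free induction medium.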

Read-out in assay [2]: Early growth response protein 1 (EGR1) transcription factor, EGR1 (gene 1958)
Nature of the assay: LTEA_HepaRG_EGR1: Life Technologies and Expression Analysis (LTEA) Assay for Early growth response protein 1 (EGR1) transcription factor using HepaRG (AID 2283490). The method in brief: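 Differentiated HepaRG cells in serum-free induction medium exposed 48 hours, duplicate, to 8 half-log concentrations up to 100 uM in 0.5% DMSO. EGR1 mRNA measured by TaqMan qRT-PCR, normalized to ACTB, GAPDH, POLR2A; bidirectional fit versus DMSO.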

Read-out in assay [3]: Ezrin (EZR), EZR (gene 7430)
Nature of the assay: LTEA_HepaRG_EZR: Life Technologies and Expression Analysis (LTEA) Assay for Ezrin (EZR) using HepaRG (AID 2283491). The procedure, abridged:
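EZR transcript levels came from Fluidigm qRT-PCR and were normalized to three housekeeping genes after 48 h chemical exposure of HepaRG cells. Dosing used an 8-point half-log series with a 100 uM top concentration in 0.5% DMSO, tested in duplicate; both directions were fitted versus vehicle.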

Read-out in another assay: CYP3A5 (gene 1577)
Nature of the assay: LTEA_HepaRG_CYP3A5: Life Technologies and Expression Analysis (LTEA) Assay for CYP3A5 using HepaRG (AID 2283493). The procedure, abridged:
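mRNA induction or loss of CYP3A5 assessed in HepaRG after 48 h dosing, 100 uM top concentration, duplicate wells; TaqMan qRT-PCR with ACTB, GAPDH, POLR2A normalization; 0.5% DMSO as negative control.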

Read-out in assay [4]: Fatty Acid-Binding Protein 1 (FABP1), FABP1 (gene 2168)
Nature of the assay: LTEA_HepaRG_FABP1: Life Technologies and Expression Analysis (LTEA) Assay for Fatty Acid-Binding Protein 1 (FABP1) using HepaRG (AID 2283494). The method in brief: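 Differentiated human HepaRG cells exposed 48 h in serum-free induction medium to eight half-log concentrations up to 100 uM (0.5% DMSO), duplicate. FABP1 mRNA by qRT-PCR, normalised to ACTB, GAPDH, POLR2A; bidirectional fitting against DMSO.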

Read-out in assay [5]: Cytochrome P450 4A22 (Homo sapiens) (UniProt Q5TCH4)
The experiment in a line: LTEA_HepaRG_CYP4A22: Life Technologies and Expression Analysis (LTEA) Assay for Cytochrome P450 4A22 (CYP4A22) using HepaRG (AID 2283495). The procedure, abridged:
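Cryopreserved HepaRG cells, plated and cultured 48 h, then switched to serum-free induction medium and treated 48 h (duplicates, up to 100 uM, half-log steps, 0.5% DMSO). Expression change of CYP4A22 was fitted bidirectionally against vehicle.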

Read-out in assay [6]: Cytochrome P450 3A4 (Homo sapiens) (UniProt P08684)
Nature of the assay: LTEA_HepaRG_CYP3A4: Life Technologies and Expression Analysis (LTEA) Assay for CYP3A4 using HepaRG (AID 2283487). The procedure, abridged:
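Differentiated HepaRG cells, plated 48 h, then dosed 48 h in serum-free induction medium with 0.5% DMSO, 8 half-log concentrations up to 100 uM, duplicate. CYP3A4 mRNA by qRT-PCR, normalized to ACTB/GAPDH/POLR2A; bidirectional fit versus DMSO.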

Read-out in assay [7]: Cytochrome P450 3A7 (Homo sapiens) (UniProt P24462)
Nature of the assay: LTEA_HepaRG_CYP3A7: Life Technologies and Expression Analysis (LTEA) Assay for CYP3A7 using HepaRG (AID 2283492). The method in brief: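 Cells were thawed, plated, cultured 48 h, then treated for a further 48 h with chemicals (eight-point half-log series from 100 uM, 0.5% DMSO). RNA was isolated and CYP3A7 expression quantified by qRT-PCR normalised to ACTB, GAPDH and POLR2A.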

Read-out in assay [8]: DNA damage-inducible transcript 3 (DDIT3), DDIT3 (gene 1649)
The experiment in a line: LTEA_HepaRG_DDIT3: Life Technologies and Expression Analysis (LTEA) Assay for DNA damage-inducible transcript 3 (DDIT3) using HepaRG (AID 2283488). The procedure, abridged:
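Changes in DDIT3 transcript, in either direction relative to 0.5% DMSO vehicle, were quantified by TaqMan qRT-PCR after 48 h chemical exposure of HepaRG cells at 8 concentrations, maximum 100 uM.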

Chain of Cytochrome P450 3A7 (Homo sapiens) (P24462 whole entry, looked up): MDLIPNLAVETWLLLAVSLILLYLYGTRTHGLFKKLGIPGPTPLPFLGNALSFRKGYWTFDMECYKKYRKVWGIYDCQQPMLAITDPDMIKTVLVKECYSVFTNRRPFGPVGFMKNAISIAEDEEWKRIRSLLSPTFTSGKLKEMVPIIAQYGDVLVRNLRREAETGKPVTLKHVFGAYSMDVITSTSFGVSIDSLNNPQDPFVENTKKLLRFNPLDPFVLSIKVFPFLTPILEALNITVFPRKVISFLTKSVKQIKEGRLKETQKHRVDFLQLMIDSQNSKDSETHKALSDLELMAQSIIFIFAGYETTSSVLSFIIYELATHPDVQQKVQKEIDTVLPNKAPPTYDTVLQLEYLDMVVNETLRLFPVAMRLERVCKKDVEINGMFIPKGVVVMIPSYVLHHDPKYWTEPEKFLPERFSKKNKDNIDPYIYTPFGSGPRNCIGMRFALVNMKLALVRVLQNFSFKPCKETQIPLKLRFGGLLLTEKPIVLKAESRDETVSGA
Chain of Cytochrome P450 3A4 (Homo sapiens) (P08684 whole entry, looked up): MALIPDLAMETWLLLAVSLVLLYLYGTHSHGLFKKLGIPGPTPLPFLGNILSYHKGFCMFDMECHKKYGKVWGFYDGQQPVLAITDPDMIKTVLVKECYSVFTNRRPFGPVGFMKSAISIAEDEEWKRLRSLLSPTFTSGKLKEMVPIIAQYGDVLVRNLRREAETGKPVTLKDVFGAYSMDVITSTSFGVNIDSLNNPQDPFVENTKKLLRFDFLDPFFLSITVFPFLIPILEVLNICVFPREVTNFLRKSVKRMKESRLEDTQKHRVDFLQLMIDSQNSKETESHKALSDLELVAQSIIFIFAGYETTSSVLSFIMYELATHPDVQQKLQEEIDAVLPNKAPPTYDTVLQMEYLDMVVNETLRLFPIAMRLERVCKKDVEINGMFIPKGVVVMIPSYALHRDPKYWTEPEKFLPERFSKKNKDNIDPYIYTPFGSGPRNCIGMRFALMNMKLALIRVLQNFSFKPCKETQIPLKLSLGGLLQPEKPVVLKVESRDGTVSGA

As for `c1ccc(C(O[C@@H]2CCCN(CCc3ccc4c(c3)OCO4)C2)c2ccccc2)cc1`, the AC50 was 59.7 µM (active) in the assay with CYP4A11 (gene 1579); 84.1 µM (active) in assay [2]; 81.9 µM (active) with CYP3A5 (gene 1577); 79.1 µM (active) in assay [4]; 6.12 µM (active) in [5]. Moreover, the result in [1] and in assay [3] was inactive.
Take `CCCCCCOC(=O)CC(CC(=O)OCCCCCC)(OC(=O)CCC)C(=O)OCCCCCC`: the compound was classed as inactive (with CYP4A11 (gene 1579); in assay [1]; in assay [2]; in assay [3]; in [7]; in the assay with CYP3A5 (gene 1577)). In addition, the compound was called inactive in assay [4] and in [5]. In assay [6], the AC50 is 17.7 µM (active).
For the compound `OC[C@H]1O[C@@H]2O[C@H]3[C@H](O)[C@@H](O)[C@@H](O[C@H]4[C@H](O)[C@@H](O)[C@@H](O[C@H]5[C@H](O)[C@@H](O)[C@@H](O[C@H]6[C@H](O)[C@@H](O)[C@@H](O[C@H]7[C@H](O)[C@@H](O)[C@@H](O[C@H]1[C@H](O)[C@H]2O)O[C@@H]7CO)O[C@@H]6CO)O[C@@H]5CO)O[C@@H]4CO)O[C@@H]3CO`, the outcome (with CYP4A11 (gene 1579); in assay [8]; in [1]; in assay [2]; in assay [3]; in [7]) was inactive. The outcome (in the assay with CYP3A5 (gene 1577); in assay [4]; in [5]) was inactive.
Turning to `NC(N)=O`, the result (with CYP4A11 (gene 1579); in assay [6]; in assay [1]; in assay [2]; in [3]; in assay [7]) was inactive. Moreover, the result (with CYP3A5 (gene 1577); in [4]; in assay [5]) was inactive.
In the case of `CCCC(CCC)C(=O)O`, the compound was called inactive (with CYP4A11 (gene 1579); in [6]; in [1]; in assay [2]; in assay [3]; in [7]). In addition, the call (in the assay with CYP3A5 (gene 1577); in [4]; in [5]) was inactive.
For `OC(Cn1cncn1)(Cn1cncn1)c1ccc(F)cc1F`, the outcome (with CYP4A11 (gene 1579); in assay [6]; in assay [1]; in assay [2]; in assay [3]; in assay [7]) was inactive. Besides, the compound was classed as inactive (with CYP3A5 (gene 1577); in assay [4]; in [5]).
Consider `O=C(O)c1cccc(C(=O)O)c1`, for which the compound was called inactive (with CYP4A11 (gene 1579); in [6]; in assay [1]; in assay [2]; in assay [3]; in assay [7]). Moreover, the compound was called inactive (with CYP3A5 (gene 1577); in assay [5]).
Consider `C=CN1CCCC1=O`, for which the call (in the assay with CYP4A11 (gene 1579); in assay [6]; in [1]; in [2]; in assay [3]; in [7]) was inactive. Besides, the result (in the assay with CYP3A5 (gene 1577); in assay [4]; in assay [5]) was inactive.
`CCc1ccc(O)c(C(C)(C)C)c1`: the compound was classed as inactive (with CYP4A11 (gene 1579); in [6]; in assay [1]; in assay [2]; in assay [3]; in assay [7]). Also, the outcome (with CYP3A5 (gene 1577); in [4]; in assay [5]) was inactive.
Consider `CCCCCOC(C)=O`, for which the result (with CYP4A11 (gene 1579); in assay [6]; in assay [1]; in assay [2]; in [3]; in assay [7]) was inactive. In addition, the compound was classed as inactive (with CYP3A5 (gene 1577); in [4]; in [5]).
With `c1ccc2cc3ccccc3cc2c1`, the result (with CYP4A11 (gene 1579); in assay [6]; in [1]; in [2]; in assay [3]; with CYP3A5 (gene 1577)) was inactive. Further, the result in [4] and in [5] was inactive. Besides, the AC50 in assay [7] was 13.2 µM (active).
On to `CCCCN1C(=O)[C@@H]([C@H](O)C2CCCCC2)NC(=O)C12CCN(Cc1ccc(Oc3ccc(C(=O)O)cc3)cc1)CC2`, for which the AC50 is 2.41 µM (active) in the assay with CYP4A11 (gene 1579); 1.82 µM (active) in assay [6]; 9.39 µM (active) in assay [1]; 2.38 µM (active) in assay [7]; 1.9 µM (active) with CYP3A5 (gene 1577); 2.84 µM (active) in assay [4]. Further, the AC50 in [5] was 3.35 µM (active). In addition, the call in assay [2] and in [3] was inactive.
For the compound `CCCCCCCCN(C)C`, the compound was classed as inactive (with CYP4A11 (gene 1579); in [6]; in assay [1]; in assay [2]; in assay [3]; in assay [7]). In addition, the compound was called inactive (with CYP3A5 (gene 1577); in assay [4]; in [5]).
In the case of `OCC(CO)(CO)CO`, the call (with CYP4A11 (gene 1579); in [6]; in assay [2]; in [3]; in assay [7]; in the assay with CYP3A5 (gene 1577)) was inactive. Further, the compound was called inactive in [4] and in assay [5].
In the case of `OC(CCl)CCl`, the call (with CYP4A11 (gene 1579); in [6]; in assay [1]; in assay [2]; in assay [3]; in assay [7]) was inactive. Also, the compound was classed as inactive (with CYP3A5 (gene 1577); in [4]; in assay [5]).
With `NC(=O)N1c2ccccc2C=Cc2ccccc21`, the compound was classed as inactive (in the assay with CYP4A11 (gene 1579); in assay [1]; in [2]; in assay [3]; in the assay with CYP3A5 (gene 1577); in assay [4]). For the same compound, in assay [5], the compound was called inactive.
For `Cc1ccc(S(=O)(=O)NC(=O)NN2CCCCCC2)cc1`, the compound was called inactive in assay [1], in assay [2], in [3] and in [4].
With `CCc1cccc(CC)c1N`, the result (with CYP4A11 (gene 1579); in assay [6]; in assay [1]; in assay [2]; in [3]; in assay [7]) was inactive. In addition, the result (with CYP3A5 (gene 1577); in assay [4]; in assay [5]) was inactive.
For `O=C(O)[C@H](O)[C@@H](O)C(=O)O`, the compound was classed as inactive in assay [8], in assay [1], in [2], in assay [3] and in assay [4].
